The text below walks through data of PubChem BioAssay AID488890 (Southern Research Specialized Biocontainment Screening …, 2010).

Out of some 320,000 compounds screened, about 1,300 (0.41%) were called active. About 3% were inconclusive and are not listed. No rule for the calls is given here. These entries were drawn from the full list. Entries with a potency or affinity are not part of this list.

This assay can be described thus: growth inhibition of non-replicating M. tuberculosis (AID 488890).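 Also: plate controls were DMSO cells for no effect and high antibiotic wells for full effect.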 Particulars: Mycobacterium tuberculosis non-replicating, at 25 µM, stronger effect = higher value.
The inhibition is the relative decrease from the control value, in per cent. With `Cc1cc(=O)[nH]c(SCC(=O)Nc2ccc(S(=O)(=O)N3CCOCC3)cc2)n1`, the inhibition is -13.9%.

Take `CN(c1ccc(C(=O)NC2CCCC2)cc1)S(=O)(=O)c1ccccc1`: the inhibition came out at 9.33%.

`CC(=O)Oc1ccc(OC(C)=O)c(S(=O)(=O)c2ccc(C)c(C)c2)c1`: the inhibition is -1.53%.

`CCOC(=O)N1CCN(S(=O)(=O)c2ccc(C)cc2)C1c1ccc(OC)cc1` (centres undefined): the inhibition is 16.9%.

In the case of `Brc1ccc2c(c1)C(c1ccc(N3CCOCC3)cc1)=NNC(c1cccs1)=N2`, the inhibition came out at 18.5%.

`c1ccc(-n2c(-c3ccco3)nnc2-c2ccco2)cc1`: the inhibition is -0.67%.

For `COC(=O)[C@@]1(Cc2ccc(OC)cc2)[C@H]2c3cc(C(=O)N(C)C)n(CCc4ccc(OC)c(Br)c4)c3C[C@H]2CN1C(=O)c1ccccc1`, the inhibition stood at 70.8%.

In the case of `CCSc1ncc(/C=N/Nc2ccc(F)cc2)n1C`, the inhibition was 60.8%.

Turning to `CCSc1ncc(/C=N/Nc2ccccc2)n1C`, the inhibition was determined as 53.4%.

On to `COc1cc(CC(NC(C)=O)C(=O)NC2CCN(c3c4c(nc5ncnn35)CCC4)CC2)cc(OC)c1` (centres undefined), for which the inhibition is -7.76%.

For the compound `O=C(N/N=C/c1cccc2ccccc12)c1cccnc1`, the inhibition was determined as 77.8%.

On to `O=C(N/N=C/c1ccccc1O)c1ccncc1`, for which the inhibition is 67.2%.

`Cc1ccc(C(=O)N/N=C/c2c(O)ccc3ccccc23)cn1`: the inhibition is -8.14%.

Consider `COc1ccc(/C=N/NC(=O)c2snnc2C)c(OC)c1OC`, for which the inhibition turned out to be 4.13%.

Consider `O=C(N/N=C/c1ccccc1C(=O)O)c1ccncc1`, for which the inhibition turned out to be 47.8%.

Take `CCOc1ccc2ccccc2c1/C=N\NC(=O)c1ccc([N+](=O)[O-])cc1`: the inhibition came out at 8.86%.

As to `Cc1nnsc1C(=O)N/N=C/c1ccccc1`, the inhibition is -14.8%.

For `CCOc1ccc2ccccc2c1/C=N/NC(=O)c1ccc(C)nc1`, the inhibition was determined as 6.31%.

Take `Cc1ccc(NC(=O)[C@H](C)NC(=O)C2CCN(C(=O)[C@@H](NC(=O)OC(C)(C)C)C(C)C)CC2)cc1`: the inhibition is -5.73%.

As for `CC(C)[C@H](NC(=O)c1ccco1)C(=O)OCC(=O)NC12CC3CC(CC(C3)C1)C2`, the inhibition is 16.5%.

Turning to `O=C(Nc1cccc(-n2cnnn2)c1)c1cnccc1Cl`, the inhibition was -2.47%.

Turning to `O=C(NCc1ccccc1)c1ccc(CN2CCC(Cc3ccccc3)CC2)cc1`, the inhibition was 63.1%.

With `CCCc1ccc2oc(C(=O)N3CCC(N4CCCC(O)C4)CC3)c(C)c2c1` (centres undefined), the inhibition is 9.91%.

For `O=C(NC1=NCCS1)c1cc(-c2ccccc2)nn1-c1ccccc1`, the inhibition was 12.3%.

For `O=C(N/N=C/c1ccnc2ccccc12)c1ccccc1O`, the inhibition came to 24.1%.

For the compound `CCOc1ccccc1C(=O)N/N=C/c1cccc2cccnc12`, the inhibition came out at 78.1%.

For `CCOc1ccc(C(=O)Nc2cccc3cccnc23)cc1`, the inhibition amounted to 39%.

As for `COc1cccc(/C=N/NC(=O)COc2cccc3cccnc23)c1O`, the inhibition was 22.2%.

In the case of `O=C(COc1cccc2cccnc12)N/N=C/c1ccccc1O`, the inhibition worked out at 21.3%.

As to `O=C(O)c1ccc(N/N=C/c2cccc3cccnc23)cc1`, the inhibition is -19.9%.

Regarding `Cc1cccc2cc(/C=N/NC(=O)c3ccccc3O)c(Cl)nc12`, the inhibition is -1.47%.

In the case of `COc1ccc(C(=O)N/N=C/c2cccnc2)cc1`, the inhibition is -12.5%.

With `O=C(c1ccccc1)N1CCN(C(=S)NCc2ccco2)CC1`, the inhibition was -12.8%.

Turning to `Cc1cc(/C=N/O)c(C)n1-c1cccc(Cl)c1`, the inhibition amounted to 5.04%.

In the case of `Nc1c(C(=O)Nc2ccc3c(c2)OCCO3)nnn1Cc1cccc(Br)c1`, the inhibition came to 1.42%.

Regarding `CCOc1ccc(N=C2NC(=O)C(CC(=O)Nc3ccc(OC)cc3)S2)cc1` (centres undefined), the inhibition was 23%.

With `N#Cc1ccc(C23CC4(C2)[C@H](CN(Cc2ccc(-c5ccccc5)cc2)[C@@H]4c2ccccc2)C3c2ccccc2)cc1` (some centres undefined), the inhibition was 34.9%.

Consider `CCN(CC)C(=O)CSc1nc(OC)cc(=O)[nH]1`, for which the inhibition is -3.35%.

`COC(=O)C1=C(C(=O)OC)[C@@H]2N(Cc3ccccc3)c3ccccc3[C@@]23C[C@@H](CO)N(C(=O)NC2CCCC2)C3=N1`: the inhibition turned out to be 39.9%.

On to `Cc1ccc(S(=O)(=O)N2CCC(=O)N(CCOC(=O)NCc3ccccc3)CC2)cc1`, for which the inhibition was 16.1%.

For the compound `O=C(O)c1ccc(N2CC3CC(C2)c2cccc(=O)n2C3)c(NC(=S)Nc2ccc(Br)cc2)c1` (centres undefined), the inhibition was 41.1%.

Consider `O=[N+]([O-])c1ccc(Nc2cccc(F)c2)nc1`, for which the inhibition turned out to be 16.5%.

Consider `CC1=NN(C(=O)c2nn(C)cc2Br)C(O)(C(F)(F)F)C1` (centres undefined), for which the inhibition was 8.53%.

Regarding `O=C(c1ccco1)N1N=C(c2ccncc2)CC1(O)C(F)(F)F` (centres undefined), the inhibition is -9.67%.

Regarding `COc1ccc(OCC(=O)N2N=C(C)CC2(O)C(F)(F)F)cc1` (centres undefined), the inhibition turned out to be 75.8%.

Take `COc1ccc(CC(=O)N2N=C(C)CC2(O)C(F)(F)F)cc1` (centres undefined): the inhibition came to 72.4%.

Regarding `CC1=NN(C(=O)c2cccnc2)C(O)(C(F)(F)F)C1` (centres undefined), the inhibition is -26.1%.

On to `CC1=NN(C(=O)CCc2ccc3c(c2)OCO3)C(O)(C(F)(F)F)C1` (centres undefined), for which the inhibition is -15.8%.

For the compound `CC1=NN(C(=O)CCc2ccccc2O)C(O)(C(F)(F)F)C1` (centres undefined), the inhibition is 74.8%.

Take `CC1=NN(C(=O)c2ccc(Cn3nc(C)cc3C)o2)C(O)(C(F)(F)F)C1` (centres undefined): the inhibition came to 24.9%.

Consider `COC(=O)c1ccccc1NC(=O)COC(=O)/C=C/c1cccs1`, for which the inhibition amounted to 18.2%.

On to `CC(C)c1ccc(C(O)Cc2nc3ccccc3n2C)cc1` (centres undefined), for which the inhibition was 41.1%.

As to `OCCCc1nc2n(n1)C(c1cccs1)C=C(c1ccccc1)N2` (centres undefined), the inhibition worked out at 0.31%.

Regarding `CCOC(=O)c1cc([N+](=O)[O-])sc1N`, the inhibition amounted to 5.99%.

As to `CCn1c(C(=O)O)c(CC(=O)NC2CCCCCC2)c2ccccc21`, the inhibition was 24.3%.

For `O=C(CSc1ncccn1)NC1CCCc2ccccc21` (centres undefined), the inhibition was -8.14%.

With `CC1=NN(C(=O)c2ccc(Cn3ccc([N+](=O)[O-])n3)cc2)C(O)(C(F)(F)F)C1` (centres undefined), the inhibition worked out at 75.5%.

For the compound `CC1=NN(C(=O)Cn2nc([N+](=O)[O-])cc2C)C(O)(C(F)(F)F)C1` (centres undefined), the inhibition was 32.3%.

Turning to `CC1=NN(C(=O)c2cccc(Cn3nc(C)c([N+](=O)[O-])c3C)c2)C(O)(C(F)(F)F)C1` (centres undefined), the inhibition is 76.4%.

As to `COc1ccc(CC(=O)N2N=C(C)CC2(O)C(F)(F)F)cc1OC` (centres undefined), the inhibition is 45.4%.

As for `CNC(=S)NNS(=O)(=O)c1ccc(OC)cc1OC`, the inhibition was -11%.

`O=C(CN1CCN(c2ccccc2)CC1)Nc1nccs1`: the inhibition is 5.49%.

Consider `COc1cccc(N2CCN(CC(=O)Nc3nnc(-c4ccccc4)s3)CC2)c1`, for which the inhibition turned out to be 29.2%.

For the compound `C=CCn1c(=S)[nH]c2cc(C(=O)Nc3ccc(OC)c(OC)c3)ccc2c1=O`, the inhibition is -8.59%.

As for `COc1cccc2cc(C(=O)NCCc3c[nH]c4ccccc34)c(=O)oc12`, the inhibition turned out to be 61%.

With `O=C(NCCc1ccc(F)cc1)c1cc2ccccc2oc1=O`, the inhibition was determined as 47.5%.

For the compound `COC(=O)C1=CN(Cc2ccc(OC)cc2)C=C(C(=O)OC)C1c1cc(OC)c(OC)c(OC)c1`, the inhibition was 8.79%.

For the compound `CCCCn1c(=O)c(C(=O)Nc2ccccn2)c(O)c2ccccc21`, the inhibition amounted to 27.8%.

Consider `CCCCCn1c(=O)c(C(=O)Nc2cc(C)ccn2)c(O)c2ccccc21`, for which the inhibition is 17.3%.

Turning to `CCCCn1c(=O)c(C(=O)Nc2ccc(C)cn2)c(O)c2ccccc21`, the inhibition is 0.62%.

Turning to `CCCCCn1c(=O)c(C(=O)Nc2ccccn2)c(O)c2ccccc21`, the inhibition was determined as 68.9%.

As to `COc1cccc(NC(=O)c2ccnc(N3CCC(C(=O)NCc4ccccc4OC)CC3)c2)c1`, the inhibition was -4.35%.

As to `CC(C)(C)C(=O)Nc1c2c(nn1-c1ccccc1)CSC2`, the inhibition was found to be 35%.

For `COc1ccc(OCC(=O)NNC(=O)c2cccnc2)cc1`, the inhibition was 3.8%.

On to `COc1cccc(N2CCN(C(=S)Nc3ccc(F)cc3)CC2)c1`, for which the inhibition was -4.62%.

`c1coc(Cn2c(-c3ccco3)nc3ccccc32)c1`: the inhibition worked out at 6.77%.

Consider `c1ccc(OCCn2c(-c3ccco3)nc3ccccc32)cc1`, for which the inhibition came to 74.4%.

For the compound `C=CCSc1nnc2c(n1)OC(C)=Nc1ccc(Br)cc1-2`, the inhibition is 5.66%.

With `Cc1cc(NC(=O)COC(=O)c2ccccc2S(=O)(=O)N(C)c2ccccc2)no1`, the inhibition was 9.17%.

On to `O=C(COc1ccccc1)Nc1nnc(-c2ccco2)o1`, for which the inhibition is 19.2%.

As for `O=C(COC(=O)Cc1ccccc1)Nc1nnc(-c2ccccc2)o1`, the inhibition was determined as 10.8%.

For `O=C(CCOc1ccccc1)Nc1nnc(-c2ccc3c(c2)OCCO3)o1`, the inhibition is -7.7%.

For the compound `O=C(Nc1nnc(-c2ccncc2)o1)c1ccccc1F`, the inhibition amounted to 21.3%.

`CC1(C(=O)OCC(=O)Nc2ccccc2)CC1(Cl)Cl` (centres undefined): the inhibition came out at 48.2%.

With `CS(=O)(=O)c1ccccc1-c1nnc(NC(=O)COc2ccc(Cl)cc2)o1`, the inhibition is 21.8%.

For the compound `O=C(Nc1ccc2c(c1)CCC2)c1c(F)cccc1Cl`, the inhibition came to 1.55%.

As to `Cc1ccc(C)c(-c2nnc(NC(=O)Cc3ccccc3)o2)c1`, the inhibition is -18%.

Turning to `COc1ccccc1NC(=O)COC(=O)CCc1ccc(S(=O)(=O)N2CCOCC2)cc1`, the inhibition was 5.51%.

Regarding `CCCCN1CC(COc2ccccc2)OC1=O` (centres undefined), the inhibition stood at 72.5%.

For `COc1ccc(Nc2oc(COc3cccc(C)c3)nc2C#N)cc1`, the inhibition came to 13.3%.

On to `CCN(CC)S(=O)(=O)c1ccc(N2CCCC2)c(NC(=O)c2c(-c3ccccc3)noc2C)c1`, for which the inhibition worked out at 13.9%.

Take `Cc1cccc(C(=O)NCC(=O)OCC(=O)NC2CCCCC2)c1`: the inhibition is -3.75%.

With `O=C(NCc1ccncc1)C(=O)NCC1OCCN1S(=O)(=O)c1cc(F)ccc1F` (centres undefined), the inhibition stood at 3.82%.

On to `Cc1cccc2c(=O)c(C(=O)NCCCN3CCOCC3)c[nH]c12`, for which the inhibition is 4.67%.

Regarding `Cc1nnc(SCCn2c(N3CCCCC3)nc3c2c(=O)n(C)c(=O)n3C)s1`, the inhibition stood at 7.29%.

As to `O=C(Nc1ccc([N+](=O)[O-])cn1)c1ccc2c(c1)OCO2`, the inhibition was -8.57%.

In the case of `Cc1cnc(NC(=O)c2ccc3c(c2)OCCO3)s1`, the inhibition amounted to 12.1%.

`Cc1ccc(C2(c3noc(CN4CCC(C(=O)N5CCOCC5)CC4)n3)CCCC2)cc1`: the inhibition came out at 14.3%.

Regarding `COC(=O)c1oc2ccc(Br)cc2c1NC(=O)CCCN1C(=O)c2ccccc2C1=O`, the inhibition was -12.2%.

As for `CC(=O)Oc1ccc(C(=O)Nc2cccc(C(=O)NC(C)(C)C)c2)cc1`, the inhibition is 7.66%.

Take `O=C(COc1ccc2c(-c3ccccc3)cc(=O)oc2c1)NCc1ccccn1`: the inhibition worked out at 7.24%.

Take `Cc1nn(-c2ccccc2)c(C)c1CN`: the inhibition was 6.26%.

In the case of `CCOc1ccc(C(=O)Oc2ccc(NC(C)=O)cc2)cc1`, the inhibition is 24.7%.

On to `CC(=O)Nc1ccc(OC(=O)c2ccc(Cl)cc2)cc1`, for which the inhibition is 52.1%.

As for `Cc1ccc(N2CC(C(=O)Nc3nnc(SCCC4OCCO4)s3)CC2=O)cc1C` (centres undefined), the inhibition was found to be 27.4%.

For the compound `CCN(CC(=O)NCc1ccc(F)cc1)C(=O)COc1ccc(C)c(C)c1`, the inhibition amounted to 28.3%.

In the case of `COc1ccc(C(=O)O)cc1S(=O)(=O)NC(C)C`, the inhibition is -0.91%.

With `Oc1ccc(Br)cc1-c1cc(-c2ccc(Cl)cc2)n[nH]1`, the inhibition was found to be 13.8%.

As to `Oc1ccc(Br)cc1-c1cc(-c2ccccc2)n[nH]1`, the inhibition was -5.74%.
